# In all, about 48,000 compounds went through this assay and about 13,000 (27%) showed an effect of 50% or more. This is one part of the list.
# Test system: Wolbachia pipientis
# Assay: Anti-Wolbachia Cell-Based Screen
# Type: functional
# Set-up: scale not given: in the data most compounds retested in dose-response had high values
# Conditions: 5 µM
row,Compound,Percent Effect [%]
1,OC(CNc1ncnc2c1CCNCC2)C(F)(F)F (stereo not drawn),-1.789
2,CC(=O)N(C)Cc1nn(C)c2c1CN(Cc1ccsc1)C2.O=C(O)C(F)(F)F.O=C(O)C(F)(F)F,-3.994
3,CC(C)c1nsc(N2CCn3c(nnc3C(F)(F)F)C2)n1,-8.607
4,COc1ccc(CN2CCC(O)(CN3CCCCC3)C2)c(C)c1 (stereo not drawn),1.46
5,CN1[C@H](CN2CCCC2)C[C@@H]2CN(C(=O)c3ccsc3)CC[C@@H]21,81.43
6,O=C(NCCN1CCCC1)Nc1cc(C(=O)N2CCOCC2)ccc1Cl,-2.741
7,CC(C)CC1SCC(=O)Nc2c1cnn2-c1ccc(F)cc1 (stereo not drawn),52.58
8,O=C(Cc1ccsc1)N1CCC(c2n[nH]c3nccnc23)CC1,72.86
9,Cc1ccc(C(=O)NCC(C)Cn2ccnc2C)c(=O)[nH]1 (stereo not drawn),-21.01
10,CC(C)(C)C(=O)NCCC(=O)NCCc1ccn(-c2ccccc2)n1,101.3
11,c1cncc(COCC2CNCc3nccn3C2)c1 (stereo not drawn),6.541
12,Cc1ccc(N2CCCC(NCC(=O)NC(C3CC3)C3CC3)C2)nn1 (stereo not drawn),84.95
13,COCCn1c(=O)n(Cc2ccccc2C)c2cc(C(=O)O)ccc21,-8.391
14,Cc1ccc(C(=O)NCCn2nc(-n3cncn3)ccc2=O)c(C)c1,115.4
15,O=C(NCc1cccs1)NCC(O)c1ccoc1 (stereo not drawn),136.2
16,COCCN1CC2(CCCN(c3ncnc4[nH]cnc34)C2)CCC1=O (stereo not drawn),2.898
17,O=C1CCC(C(=O)NCc2nncn2-c2ccccc2)CN1 (stereo not drawn),3.893
18,Cc1nc2cc(OCc3nc(C(=O)NC(C)(CO)CO)co3)ccc2s1,17.49
19,CS(=O)(=O)N1CCC[C@H]1c1ncnn1-c1ccc2c(c1)OCO2,23.33
20,OCCCN1CCOC(c2ccc(F)cc2)C1 (stereo not drawn),108.3
21,Cc1ccc(C(=O)NCCS(C)(=O)=O)c(=O)[nH]1,-10.31
22,CC(C)C(Sc1nnnn1C1CC1)C(=O)NCc1ccccc1 (stereo not drawn),90.27
23,CN(C(=O)Nc1ccccn1)C1CCCN(c2ccccc2)C1=O (stereo not drawn),-3.011
24,CS(=O)(=O)c1ccc2c(c1)nc1n2[C@@H](CNCc2cccnc2)COC1,6.164
25,CCn1ncc2c1C(COCC1CC1)CN(C(=O)c1cccs1)C2 (stereo not drawn),2.096
26,O=C(NCCNC(=O)C1CCCCC1)NCCn1cccc1,0.3641

row,Compound,Percent Effect [%]
1,O=C1O[C@@H]2CN(c3ccc(Cl)cn3)C[C@@H]2N1CCc1ccc(F)cc1,15.74
2,N#Cc1cc(NS(=O)(=O)c2ccc(C(=O)O)cc2F)ccc1F,-1.66
3,COCc1nc2ncc3c(=O)n(-c4ccccc4OC)ccc3n2n1,126.9
4,Cc1nsc(NC(=O)NC2CCN(C)CC2)n1,-30.6
5,CC(C)COC(C)C(=O)N1CCC(C)CC1 (stereo not drawn),-15.15
6,CCC(=O)Nc1ccc(F)cc1OC,-5.571
7,Cc1ccc(C(=O)N2CCc3ncnc(-c4cnn(C)c4)c3CC2)cn1.O=C(O)C(F)(F)F,114
8,CC(C)N1CCCC2(CCN(C(=O)CCCn3ccnc3)C2)C1=O (stereo not drawn),-2.08
9,COc1ncccc1C(=O)Nc1nc2c(s1)CN(S(=O)(=O)C1CC1)CC2,-5.987
10,CCCN(CC)C(=O)c1cc(Cn2c(C)nc3ccccc32)[nH]n1,146
11,COCCCC1(C(=O)O)CCCN(Cc2ccccc2C)C1 (stereo not drawn),-5.241
12,O=C(NC[C@H]1CC[C@H](c2ccnc3ncnn32)CC1)c1ccccn1,132.7
13,CC(=O)N1[C@H](CN(C)C)C[C@@H]2CN(c3ncc(F)cn3)CC[C@@H]21.O=C(O)C(F)(F)F.O=C(O)C(F)(F)F,-11.57
14,Cn1ncc2c1C(COCC1CC1)CN(c1ncc(F)cn1)C2 (stereo not drawn),102.8
15,O=C(NCCc1cccs1)[C@H]1CO[C@H]2CCN(CC3CC3)C[C@H]2C1.O=C(O)C(F)(F)F,100.3
16,O=C(C1=CCCC1)N1C[C@H]2CCC[C@@]2(COCc2ccncc2)C1.O=C(O)C(F)(F)F,12.49
17,Cc1nccc(N2CCC(Cc3cccc(C(=O)O)c3)CC2)n1,4.494
18,COC1CCN(C(=O)Cc2csc(-c3ncccn3)n2)CC1,-12.9
19,COc1ncnc(N(C)C)c1NC(=O)c1cscc1C,-1.164
20,O=C(C1CCS(=O)(=O)CC1)N1CCC(c2ccc(F)cc2)C1 (stereo not drawn),-11.81
21,Cc1ncc(-c2ccccn2)c(CCNC(=O)C2CCCC2)n1,121.3
22,N[C@H]1CN(C(=O)CCc2cc(Cl)no2)C[C@@H]1c1ccccc1,0.8182
23,CCC[C@@H]1CN(Cc2cnc3c(S(C)(=O)=O)cnn3c2)C[C@H]1N(C)C,-11.35
24,CC(C)NC(=O)N1CC[C@@H]2CN(Cc3cccc(Cl)c3)S(=O)(=O)[C@@H]2CC1,-12.85
25,Cc1nc(NC(=O)C2(C)CN(C)CCO2)sc1C.Cl (stereo not drawn),123.3
26,COc1cc2c(cc1-c1nc3c(cnn3C(C)C(C)C)[nH]1)OCO2 (stereo not drawn),-3.309

row,Compound,Percent Effect [%]
1,O=C1NC(C(=O)NCc2cccnc2Oc2ccccc2F)CO1 (stereo not drawn),117.3
2,CCC(CO)N(Cc1ccccn1)C(=O)c1ccc2c(c1)CCO2 (stereo not drawn),6.403
3,O=C(CN1CCCS1(=O)=O)Nc1cccc(COC2CCCCC2)c1,13.44
4,Cc1cccc(CN2CCC3(CCCN(C(=O)c4ccoc4)C3)C2=O)n1.O=C(O)C(F)(F)F (stereo not drawn),1.474
5,COCCCNC1CCCN(c2ccc(C)nn2)C1 (stereo not drawn),22.77
6,CN(C)C(=O)CO[C@H]1CN(Cc2ccccc2)[C@@H]2CCCO[C@H]12.O=C(O)C(F)(F)F,0.8065
7,Cn1ncc2c1NC(=O)CC2c1cc2c(cc1Cl)OCO2 (stereo not drawn),-77.33
8,CC(=O)Nc1ncc(S(=O)(=O)N2CCOCC2)s1,-0.8414
9,CCn1cnnc1CCNC(=O)c1ccc(Br)cc1F,-14.54
10,Cc1cccc(CN2C[C@@H]3CN(C(=O)c4ccnnc4)C[C@@H]3C2=O)c1,-7.292
11,OC1CCN(Cc2cc3c(cc2Br)OCCO3)CC1,23.9
12,Cc1nccn1CCCN1CCCC(c2nccn2C)C1 (stereo not drawn),103.4
13,CN(C)CCCn1ccnc1C1CCN(C(=O)Cc2cccnc2)CC1,-18.68
14,Cc1ccc(C(=O)N2CCc3ncnc(-c4cnn(C)c4)c3CC2)o1,96.64
15,CCC(CNS(C)(=O)=O)Oc1ccccc1F (stereo not drawn),-7.569
16,C=C(C)CN(CC)Cc1nc(C2CC2)no1,1.764
17,O=C(NCCOCC(F)(F)F)c1ccc(-c2ccco2)[nH]c1=O,3.056
18,COCC1c2c(cnn2C)CCN1Cc1ccoc1 (stereo not drawn),-6.273
19,CC(C)(C)OC(=O)NCC1CCN(C(=O)c2ccccc2O)CC1,15.84
20,CNC(=O)[C@@]12CCC3(CCN(S(C)(=O)=O)CC3)[C@@H]1CN(S(C)(=O)=O)C2,14.17
21,CCS(=O)(=O)N1CC(c2nc(-c3ccsc3)no2)C1,-8.132
22,CCCN1C(=O)c2ccccc2C1OC (stereo not drawn),104.1
23,O=C(C1SCCc2sccc21)N1CCC(O)CC1 (stereo not drawn),-0.1428
24,CC(=O)c1ccc(N2CCC3(CCC(=O)N(C4CC4)C3)CC2)nc1,5.2
25,OCc1nnc2n1CCN(c1cnccn1)C2,108
26,CN(CCSc1ccccc1)C(=O)c1cn2c(n1)CNCC2,-0.3479
